Test results taken from PubChem BioAssay AID651568 (National Center for Advancing Translational Sciences (NCATS), 2012).
Screen size: about 1,200 compounds; about 55 (5%) were called active. Not shown: some 15% with an inconclusive outcome. For the sample, actives were picked, then their nearest neighbours and some compounds at random. Values without a mark were called inactive. Calls come from the whole dose curve; as a rule, active = well fitted inhibition curve with a large enough effect; inconclusive = small, poorly fitted or top-dose-only effect; inactive = no such curve, though single readings can be large or run the other way.

assay: qHTS Assay to Find Inhibitors of Chronic Active B-Cell Receptor Signaling: Hit Validation in Renilla Reporter Assay; conditions: TMD8 IkB-Renilla luciferase reporter, NF-kB signaling; series mostly up to 57.5 µM; activity change, negative = inhibition: at the top concentration; note: nearly all actives have a fitted effect of over 70% in size
Excerpt: Diffuse large B-cell lymphoma (DLBCL) is the most common category of non-Hodgkin lymphoma, with ~20,000 new cases per year in the United States. DLBCL should be regarded as a collection of different neoplasms. Microarray gene expression analysis has defined two principal types of DLBCL, named for their similarity to normal B cell stages or activation states: a germinal center B-cell (GCB) type, and an activated B-cell (ABC) type. In ABC-DLBCL, a constitutive high-level activity of the NF-kappaB family of transcription factors has been observed (1) and NF-kappaB target genes are more highly expressed in ABC primary tumors than in GCB tumors. Functional studies have shown a constitutive high-level activity of the IkappaB (inhibitor of kappa-B) kinase (IKK) complex. […] Further analysis of DLBCL primary tumors for NF-kappaB target gene expression imply that although CARD11 is required for constitutive IKK activity in all ABC-DLBCL lines, mutations in CARD11 may be the root cause of IKK activation only in lines or tumors with such mutations. In other words, CARD11 mutations may explain NF-kappaB activation in only 10% of ABC-DLBCL cases. […] This process has been termed 'chronic active BCR signaling' (CABS). The goal of this screen is to find small-molecule inhibitors of the CABS pathway found in ABC-DLBCL lines using a cell-based assay that measures IkappaBalpa stability, which has already been extensively validated in the OCI-Ly3 line (PubChem AID:445; REF: 4). […] Hits from the primary screen were tested in this orthogonal secondary assay. NIH Molecular Libraries Probe Production Network [MLPCN] NIH Chemical Genomics Center [NCGC] MLPCN Grant: R03 DA031086 PI Name: Dr. R. Eric Davis
The IkB-Photinus/Renilla reporter assay differs from the primary assay in that the reporters are constitutively expressed, and based on luciferases that are different from the click beetle luciferases and each other. These differences should help to eliminate artifactual sources of activity specific to the primary assay. This assay uses the Dual-Glo substrate from Promega; extensively validated in a 96-well format, it could be converted to a smaller-well format. All lines needed for the IkB-Photinus/Renilla assay have already been prepared and extensively validated
% is set by controls: 0 for no effect and ±100 for the full control effect; potency is the fitted concentration of half-maximal effect.

With `CCCc1nc([N+](=O)[O-])c(S(=O)(=O)c2ccccc2)n1CC(C)C` the Potency was 30.1 µM (active).
With `O=S1(=O)C=C(Sc2nc3cc(Cl)ccc3o2)c2ccccc21` the Potency was 8.49 µM (active).
In the case of `O=C(/C=C/c1cccs1)c1cc(Br)ccc1OC(=O)N1CCOCC1`, the Potency is reported as 26.9 µM (active).
For `N=C1SCC(=O)N1c1ncc(Cc2ccccc2Cl)s1`, the Potency was 8.49 µM (active).
For `N=C1SCC(=O)N1c1ncc(Cc2cccc(Cl)c2)s1`, the Potency was 3.01 µM (active).
With `COc1ccc(/C=C/C(=O)c2cc(F)ccc2OC(=O)c2ccccc2C)cc1OC` the Potency was 13.5 µM (active).
For `COc1ccc(/C=C/C(=O)c2cc(F)ccc2OC(=O)c2ccccc2OC)cc1OC`, the Potency was 6.75 µM (active).
With `COc1ccc(/C=C/C(=O)c2cc(F)ccc2OC(=O)c2ccc(OC)c(OC)c2)cc1OC` the Potency was 7.57 µM (active).
With `O=C(/C=C/c1ccccc1)c1ccc(NC2=NCCCS2)cc1` the Potency was 21.3 µM (active).
With `CCOC(=O)C1CCN(S(=O)(=O)c2c(Cl)ccc3nonc23)CC1` the Potency was 3.01 µM (active).
With `Cc1ccc(C)c(-n2c3nc(=O)[nH]c(=O)c-3cc3cc([N+](=O)[O-])ccc32)c1` the Potency was 16.9 µM (active).
In the case of `Cc1cccc(-n2c3nc(=O)[nH]c(=O)c-3cc3cc([N+](=O)[O-])ccc32)c1`, the Potency is reported as 26.9 µM (active).

Point of comparison: `COc1cc2c(cc1OC)-c1cc(Nc3ccc(C)cc3)nc(=O)n1CC2`, “activity change, negative = inhibition” value -18.8%. Against it:
- Cc1ccc(C(=O)c2cc([N+](=O)[O-])ccc2N2CCCCC2)cc1C — higher, 1.06%
- CCOC(=O)C1=C(C)NC(C)=C(C(=O)OCC)C1/C=C/c1ccccc1 — higher, 12.9%
- O=C(/C=C\c1ccco1)Nc1cc([N+](=O)[O-])ccc1F — higher, -0.37%
- CCOC(=O)C(C)Oc1cccc2c(=O)n(CC(=O)NCc3ccccc3)ccc12 (stereo not drawn) — lower, -22.1%
- COc1ccc(N(C(=O)c2ccccc2C)S(=O)(=O)c2cccs2)cc1 — higher, 12.6%
- Cc1ccc(C(=O)c2cc([N+](=O)[O-])ccc2N2CCCCC2)cc1 — higher, 0.979%
- O=C(Oc1ccc2ccc(OC(=O)N3CCOCC3)cc2c1)N1CCOCC1 — higher, 5.12%
- C#C[C@]1(O)CC[C@H]2[C@@H]3CCc4cc(O)ccc4[C@H]3CC[C@@]21C — higher, -9.49%
- O=C(COc1ccccc1-c1ccccc1)N/N=C/c1cccc2ccccc12 — higher, -0.961%
- Nc1cc(=O)[nH]c(SCC(=O)Nc2cc(Cl)cc(Cl)c2)n1 — higher, 19%
- CCc1ccc(CCC(=O)Nc2ncc(Cc3ccccc3Cl)s2)o1 — higher, -12.8%
- Cn1c(=O)n(Cc2ccccc2Cl)c2ccccc21 — higher, 7.35%
- COc1ccccc1-c1noc(CSc2nc(N)cc(=O)[nH]2)n1 — higher, -1.85%
- COc1ccc(S(=O)(=O)Nc2cc3c(C(C)=O)c(C)oc3c3ccccc23)cc1 — higher, 24.7%
- O=c1cc(-c2ccccc2)[nH]c2ccccc12 — higher, 1.97%
- COc1ccc2cc(C3c4cc(OC)c(OC)cc4CCN3C(=O)c3ccco3)c(=O)[nH]c2c1 (stereo not drawn) — higher, 0.254%
- CCOC(=O)c1[nH]c(C)c(C(=O)c2cc(F)ccc2F)c1C — higher, -10.3%
- C/C(=N\NC(=O)c1c([N+](=O)[O-])c(C)nn1C)c1ccc(NC(=O)C2CCCC2)cc1 — higher, 5.23%
- CCOC(=O)c1[nH]c2c(c1C)C(=O)CC(c1ccc(F)cc1)C2 (stereo not drawn) — higher, 8.44%
- CC[C@]12c3[nH]c4cc(CCC(=O)N(C)C)ccc4c3CCN1C(=O)[C@@H](CC(=O)NCCCN(C)C)C[C@@H]2C(=O)N1CCN(C(=O)c2ccco2)CC1 — higher, -12.6%
- COc1ccc(/C=N\NC(=O)c2ccccc2F)cc1COc1ccc(F)cc1F — higher, -2%
- COc1ccc(S(=O)(=O)N2CCOCC2)cc1NC(=O)/C=C/c1ccc(F)cc1 — higher, 2.91%
- CCc1ccc(NC(=O)C(C)OC(=O)/C=C/c2ccc(O)c(OC)c2)cc1 (stereo not drawn) — higher, -16.3%
- COc1ccc(/C=C/c2ccncc2)cc1OC — higher, 1.23%
- COc1ccc(NC(=S)N/N=C/c2ccc(F)cc2)cc1OC — higher, 2.21%
- Cc1ccccc1C(=O)Oc1ccc2ccc(O)cc2c1 — higher, 1.03%
- COc1cccc(/C=N/Nc2nc(Nc3ccccc3)nc(-n3nc(C)cc3C)n2)c1O — higher, -13.7%
- NC(=O)c1c(NC(=O)CSc2nc(N)cc(=O)[nH]2)sc2c1CCCC2 — higher, -13.8%
- CCOc1ncccc1C(=O)N1CCN(c2cc(Cl)ccc2C)CC1 — higher, -5.04%
- Cc1ccc(/C=N/NC(=O)c2cc(-c3ccncc3)nc3ccccc23)o1 — higher, 1.04%
- CCOC(=O)c1c(C)n(C)c2ccc(OC)c(NC(=O)CN3CCC4(CC3)OCCO4)c12 — higher, 0.686%
- COC(=O)C1=C(C)NC(C)=C(C(=O)OC)C1/C=C/c1ccccc1 — higher, 22.2%
- Cc1nc(NC(=O)c2cnccn2)ccc1Br — higher, -7.88%
- Cn1c(=O)[nH]c(=O)c2c1nc(SCC(N)=O)n2Cc1cccc(Br)c1 — higher, 3.59%
- CCOC(=O)C1CCN(C(=O)CSc2cc(=O)n(CC)c3ccccc23)CC1 — higher, 4.83%
- COc1ccc(C(=O)NN(C)c2nc(C(F)(F)F)nc3ccccc23)cc1 — higher, -4.63%
- COc1ccc(-c2cnnn2-c2ccc(NC(=O)c3ccc(S(=O)(=O)N4CCCCC4)cc3)cc2)cc1OC — higher, 9.05%
- COCCn1c(-c2cccc([N+](=O)[O-])c2)nc2c1c(=O)[nH]c(=O)n2Cc1ccccc1 — higher, -17.5%
- Cc1ccc(C(=O)c2cc([N+](=O)[O-])ccc2N2CCCCC2)c(C)c1 — higher, -15.6%
- Cc1ccc(C(=O)c2cc([N+](=O)[O-])ccc2N2CCOCC2)c(C)c1 — higher, -2.34%
